Activity calls are given as the source filed them. The calls were made as follows: active = hit-call score of the fitted dose curve at least 0.9, where 1 is the maximum; inactive = score below 0.9.
Experiments:
[1] = CEETOX_H295R_PROG: CeeTox H295R High-throughput Steroidogenesis Assay for Progesterone (PROG) (AID 2283442); conditions: actives raise or lower the signal
How it was run: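 H295R adrenal cells prestimulated 48 h with 10 uM forskolin, then exposed 48 h to test chemical in 0.1% DMSO. Progesterone in medium quantified by HPLC-MS/MS after MTBE extraction; viability checked by MTT in same wells.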

[2] = read-out: Tumor necrosis factor receptor superfamily member 6 (Homo sapiens) (UniProt P25445); experiment: LTEA_HepaRG_FAS: Life Technologies and Expression Analysis (LTEA) Assay for Fas cell surface death receptor (FAS) using HepaRG (AID 2283447); conditions: mRNA level, 48 h; actives raise or lower the signal
How it was run: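 Differentiated HepaRG cells in serum-free induction medium were exposed 48 h to 8 half-log concentrations up to 100 uM in 0.5% DMSO, in duplicate. FAS mRNA was measured by qRT-PCR normalised to ACTB, GAPDH and POLR2A; bidirectional fit versus DMSO.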

[3] = read-out: Fatty acid synthase (Homo sapiens) (UniProt P49327); experiment: LTEA_HepaRG_FASN: Life Technologies and Expression Analysis (LTEA) Assay for Fatty Acid Synthase (FASN) using HepaRG (AID 2283448); conditions: mRNA level, 48 h; actives raise or lower the signal
How it was run: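 Transcript-level assay: HepaRG liver cells are treated for 48 h across an eight-point range topping at 100 uM, and FASN mRNA, normalized to three housekeeping genes, is compared with DMSO controls in both directions.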

[4] = read-out: Cyclin D2 (CCND2), CCND2 (gene 894); experiment: LTEA_HepaRG_CCND2: Life Technologies and Expression Analysis (LTEA) Assay for Cyclin D2 (CCND2) using HepaRG (AID 2283449); conditions: mRNA level, 48 h; actives raise or lower the signal;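 also: CCND2 transcript measured by TaqMan qRT-PCR and normalised to three housekeeping genes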
How it was run: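 Chemicals in 0.5% DMSO, eight half-log concentrations from 100 uM top, were applied in duplicate for 48 h to human HepaRG cells in serum-free induction medium. CCND2 mRNA by TaqMan qRT-PCR, normalised to ACTB/GAPDH/POLR2A; bidirectional fit versus DMSO.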

[5] = read-out: Cyclin Dependent Kinase Inhibitor 1A (CDKN1A), CDKN1A (gene 1026); experiment: LTEA_HepaRG_CDKN1A: Life Technologies and Expression Analysis (LTEA) Assay for Cyclin Dependent Kinase Inhibitor 1A (CDKN1A) using HepaRG (AID 2283450); conditions: mRNA level, 48 h; actives raise or lower the signal
How it was run: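 Differentiated HepaRG cells in serum-free induction medium, exposed 48 h in duplicate to eight half-log concentrations up to 100 uM in 0.5% DMSO. mRNA measured by TaqMan qRT-PCR, normalized to ACTB, GAPDH, POLR2A; bidirectional fit versus DMSO.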

[6] = read-out: catalase (CAT), CAT (gene 847); experiment: LTEA_HepaRG_CAT: Life Technologies and Expression Analysis (LTEA) Assay for catalase (CAT) using HepaRG (AID 2283452); conditions: mRNA level, 48 h; actives raise or lower the signal;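 as to AC50: TaqMan qRT-PCR signal normalized to ACTB GAPDH and POLR2A housekeeping genes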
How it was run: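 HepaRG cells in serum-free induction medium, 0.5% DMSO vehicle, exposed 48 h in duplicate over 8 half-log concentrations from 100 uM. CAT mRNA measured by qRT-PCR, normalized to ACTB, GAPDH, POLR2A; bidirectional fit versus DMSO.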

[7] = read-out: flavin-containing dimethylaniline monooxygenases 3 (FMO3), FMO3 (gene 2328); experiment: LTEA_HepaRG_FMO3: Life Technologies and Expression Analysis (LTEA) Assay for flavin-containing dimethylaniline monooxygenases 3 (FMO3) using HepaRG (AID 2283453); conditions: mRNA level, 48 h; actives raise or lower the signal
How it was run: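 HepaRG, 48 h exposure, 8-pt half-log series from 100 uM, 0.5% DMSO vehicle, duplicates; FMO3 transcript by Fluidigm TaqMan qRT-PCR, housekeeping-normalized; gain/loss fit vs DMSO.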

[8] = read-out: Cytochrome P450 (CYP1A1), CYP1A1 (gene 1543); experiment: LTEA_HepaRG_CYP1A1: Life Technologies and Expression Analysis (LTEA) Assay for Cytochrome P450 (CYP1A1) using HepaRG (AID 2283454); conditions: mRNA level, 48 h; actives raise or lower the signal
How it was run: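 Differentiated human HepaRG cells, after 48 h plating, exposed in duplicate for 48 h in serum-free induction medium to 8 half-log concentrations up to 100 uM in 0.5% DMSO. CYP1A1 mRNA by qRT-PCR, normalized to ACTB/GAPDH/POLR2A; bidirectional fit versus DMSO.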

[9] = read-out: CFLAR gene, CFLAR (gene 8837); experiment: LTEA_HepaRG_CFLAR: Life Technologies and Expression Analysis (LTEA) Assay for CFLAR gene using HepaRG (AID 2283455); conditions: mRNA level, 48 h; actives raise or lower the signal
How it was run: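 Differentiated HepaRG cells in serum-free induction medium were exposed 48 h in duplicate to eight half-log concentrations up to 100 uM in 0.5% DMSO; mRNA measured by TaqMan qRT-PCR, normalized to ACTB, GAPDH, POLR2A; bidirectional fitting versus DMSO.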

[10] = read-out: growth arrest and DNA damage 45 (GADD45A), GADD45A (gene 1647); experiment: LTEA_HepaRG_GADD45A: Life Technologies and Expression Analysis (LTEA) Assay for growth arrest and DNA damage 45 (GADD45A) using HepaRG (AID 2283458); conditions: mRNA level, 48 h; actives raise or lower the signal
How it was run: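 Human HepaRG liver cells are treated in duplicate for 48 h with chemicals in 0.5% DMSO, highest concentration 100 uM. Expression is read by qRT-PCR and analyzed in both directions against vehicle.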

[11] = read-out: Forkhead box O3 (FOXO3), FOXO3 (gene 2309); experiment: LTEA_HepaRG_FOXO3: Life Technologies and Expression Analysis (LTEA) Assay for Forkhead box O3 (FOXO3) using HepaRG (AID 2283459); conditions: mRNA level, 48 h; actives raise or lower the signal
How it was run: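 Differentiated human HepaRG cells, 48 h post-plating, exposed in duplicate for 48 h in serum-free induction medium; 8-point half-log series from 100 uM in 0.5% DMSO. FOXO3 mRNA by TaqMan qRT-PCR, normalized to ACTB/GAPDH/POLR2A; bidirectional fit versus DMSO.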

[12] = read-out: ABC Transporter (ABCB1), ABCB1 (gene 5243); experiment: LTEA_HepaRG_ABCB1: Life Technologies and Expression Analysis (LTEA) Assay for ABC Transporter (ABCB1) using HepaRG (AID 2283460); conditions: mRNA level, 48 h; actives raise or lower the signal
How it was run: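 HepaRG cells exposed in duplicate for 48 h in serum-free induction medium to eight half-log concentrations up to 100 uM in 0.5% DMSO. ABCB1 mRNA quantified by qRT-PCR, normalised to ACTB, GAPDH and POLR2A; fitted bidirectionally versus DMSO.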

[13] = read-out: growth arrest and DNA damage 45 (GADD45B), GADD45B (gene 4616); experiment: LTEA_HepaRG_GADD45B: Life Technologies and Expression Analysis (LTEA) Assay for growth arrest and DNA damage 45 (GADD45B) using HepaRG (AID 2283461); conditions: mRNA level, 48 h; actives raise or lower the signal
How it was run: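 Differentiated human HepaRG cells in serum-free induction medium exposed 48 h in duplicate to eight concentrations, top 100 uM, half-log steps, 0.5% DMSO. GADD45B mRNA by TaqMan qRT-PCR, normalized to ACTB, GAPDH, POLR2A; bidirectional fit versus DMSO.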

[14] = read-out: ABC Transporter (ABCC3), ABCC3 (gene 8714); experiment: LTEA_HepaRG_ABCC3: Life Technologies and Expression Analysis (LTEA) Assay for ABC Transporter (ABCC3) using HepaRG (AID 2283462); conditions: mRNA level, 48 h; actives raise or lower the signal
How it was run: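 Differentiated human HepaRG cells exposed 48 h in serum-free induction medium, 0.5% DMSO vehicle, 8-point half-log series to 100 uM in duplicate. ABCC3 mRNA by qRT-PCR, normalised to ACTB, GAPDH, POLR2A; bidirectional fit vs DMSO.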

[15] = read-out: Cyclin D1 (CCND1), CCND1 (gene 595); experiment: LTEA_HepaRG_CCND1: Life Technologies and Expression Analysis (LTEA) Assay for Cyclin D1 (CCND1) using HepaRG (AID 2283451); conditions: mRNA level, 48 h; actives raise or lower the signal
How it was run: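 Differentiated HepaRG cells exposed 48 h in serum-free induction medium to eight half-log concentrations from 100 uM top, 0.5% DMSO, duplicates. CCND1 mRNA measured by Fluidigm TaqMan qRT-PCR, normalised to ACTB, GAPDH, POLR2A; bidirectional fit.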

[16] = read-out: Forkhead box O1 (FOXO1), FOXO1 (gene 2308); experiment: LTEA_HepaRG_FOXO1: Life Technologies and Expression Analysis (LTEA) Assay for Forkhead box O1 (FOXO1) using HepaRG (AID 2283456); conditions: mRNA level, 48 h; actives raise or lower the signal
How it was run: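 Differentiated HepaRG cells, in serum-free induction medium with 0.5% DMSO, exposed 48 h in duplicate to 8-point half-log series from 100 uM. FOXO1 mRNA measured by TaqMan qRT-PCR, normalized to ACTB, GAPDH, POLR2A; bidirectional fit versus DMSO.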

Measured: AC50

Sequence of Fatty acid synthase (Homo sapiens) (P49327 whole entry, looked up): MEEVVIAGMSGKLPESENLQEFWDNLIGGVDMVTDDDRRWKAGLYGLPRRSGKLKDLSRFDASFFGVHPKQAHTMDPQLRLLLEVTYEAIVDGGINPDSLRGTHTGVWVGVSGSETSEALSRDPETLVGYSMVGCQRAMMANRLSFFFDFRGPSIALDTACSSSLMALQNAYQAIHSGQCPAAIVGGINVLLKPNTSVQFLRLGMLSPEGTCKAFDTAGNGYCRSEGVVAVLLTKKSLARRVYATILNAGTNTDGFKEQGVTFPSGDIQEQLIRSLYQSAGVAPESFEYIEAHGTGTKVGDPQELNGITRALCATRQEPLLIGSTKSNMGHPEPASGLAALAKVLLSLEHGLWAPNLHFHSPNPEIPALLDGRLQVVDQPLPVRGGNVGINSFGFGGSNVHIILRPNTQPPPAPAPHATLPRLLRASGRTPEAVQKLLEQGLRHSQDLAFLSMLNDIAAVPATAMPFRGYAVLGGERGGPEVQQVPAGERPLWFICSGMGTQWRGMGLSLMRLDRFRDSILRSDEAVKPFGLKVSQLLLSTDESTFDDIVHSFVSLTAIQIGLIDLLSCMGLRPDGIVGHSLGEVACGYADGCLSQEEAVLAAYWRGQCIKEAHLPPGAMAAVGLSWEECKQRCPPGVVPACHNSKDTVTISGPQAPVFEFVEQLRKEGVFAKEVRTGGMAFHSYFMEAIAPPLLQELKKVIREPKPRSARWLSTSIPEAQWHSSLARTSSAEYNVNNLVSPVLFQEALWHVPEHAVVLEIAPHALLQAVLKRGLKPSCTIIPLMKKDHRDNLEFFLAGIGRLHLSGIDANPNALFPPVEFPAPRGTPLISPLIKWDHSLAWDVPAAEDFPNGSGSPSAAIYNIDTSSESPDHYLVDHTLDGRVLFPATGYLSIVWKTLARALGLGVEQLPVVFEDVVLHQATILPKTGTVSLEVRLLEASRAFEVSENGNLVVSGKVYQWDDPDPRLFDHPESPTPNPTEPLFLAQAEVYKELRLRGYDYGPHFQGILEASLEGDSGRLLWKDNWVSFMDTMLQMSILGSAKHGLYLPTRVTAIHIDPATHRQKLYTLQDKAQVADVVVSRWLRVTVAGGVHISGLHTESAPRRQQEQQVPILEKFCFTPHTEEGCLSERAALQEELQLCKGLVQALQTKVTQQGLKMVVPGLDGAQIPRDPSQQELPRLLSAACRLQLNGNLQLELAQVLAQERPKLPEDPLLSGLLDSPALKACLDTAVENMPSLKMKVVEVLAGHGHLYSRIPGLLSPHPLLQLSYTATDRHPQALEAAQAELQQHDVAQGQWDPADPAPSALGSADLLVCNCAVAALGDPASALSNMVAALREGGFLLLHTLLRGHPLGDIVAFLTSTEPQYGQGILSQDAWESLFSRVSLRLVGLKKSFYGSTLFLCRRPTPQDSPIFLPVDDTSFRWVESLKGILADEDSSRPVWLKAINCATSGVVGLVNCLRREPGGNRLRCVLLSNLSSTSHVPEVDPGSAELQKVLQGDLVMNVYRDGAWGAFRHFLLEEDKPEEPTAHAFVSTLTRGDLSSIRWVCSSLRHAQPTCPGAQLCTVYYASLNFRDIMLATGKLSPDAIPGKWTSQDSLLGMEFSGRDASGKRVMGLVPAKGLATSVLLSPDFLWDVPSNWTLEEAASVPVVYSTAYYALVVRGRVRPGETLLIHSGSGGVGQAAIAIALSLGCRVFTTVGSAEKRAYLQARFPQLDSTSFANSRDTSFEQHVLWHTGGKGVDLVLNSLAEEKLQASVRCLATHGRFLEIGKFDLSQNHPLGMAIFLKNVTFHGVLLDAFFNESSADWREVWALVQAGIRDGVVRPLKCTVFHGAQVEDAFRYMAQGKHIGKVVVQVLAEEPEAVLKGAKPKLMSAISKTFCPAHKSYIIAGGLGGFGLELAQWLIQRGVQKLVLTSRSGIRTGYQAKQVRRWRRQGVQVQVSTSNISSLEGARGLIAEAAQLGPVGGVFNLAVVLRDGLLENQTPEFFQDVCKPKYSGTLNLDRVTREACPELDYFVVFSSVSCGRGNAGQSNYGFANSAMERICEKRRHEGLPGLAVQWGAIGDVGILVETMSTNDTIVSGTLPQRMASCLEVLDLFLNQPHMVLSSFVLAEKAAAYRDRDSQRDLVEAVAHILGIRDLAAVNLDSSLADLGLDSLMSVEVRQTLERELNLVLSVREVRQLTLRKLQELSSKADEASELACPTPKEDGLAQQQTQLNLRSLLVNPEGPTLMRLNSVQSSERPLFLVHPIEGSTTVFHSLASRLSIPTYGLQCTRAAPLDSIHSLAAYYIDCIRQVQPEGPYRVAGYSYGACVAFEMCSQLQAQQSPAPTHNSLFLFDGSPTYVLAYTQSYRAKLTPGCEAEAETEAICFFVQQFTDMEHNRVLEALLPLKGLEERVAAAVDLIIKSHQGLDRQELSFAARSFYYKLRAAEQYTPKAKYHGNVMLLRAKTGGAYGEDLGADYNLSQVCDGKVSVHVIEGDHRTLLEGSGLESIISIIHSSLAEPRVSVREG

C[C@](N)(Cc1ccc(O)c(O)c1)C(=O)O
inactive: [1] | [2] | [3] | [4] | [5] | [6] | [7] | [9] | [10] | [11] | [12] | [13] | [14]
active: [8] 71.6 µM

CCOC(=O)COc1ccc2c(c1)CC(NCC(O)c1cccc(Cl)c1)CC2 (stereo not given)
inactive: [2] | [3] | [4] | [5] | [15] | [6] | [7] | [8] | [9] | [10] | [11] | [12] | [13] | [14]

CC(C)CCCCCCCOC(=O)CCCCC(=O)OCCCCCCCC(C)C
active: [8] 50 µM
inactive: [2] | [3] | [4] | [5] | [15] | [6] | [7] | [9] | [16] | [10] | [11] | [12] | [13] | [14]

C1N2CN3CN1CN(C2)C3
inactive: [2] | [3] | [4] | [5] | [15] | [6] | [7] | [9] | [10] | [11] | [12] | [13] | [14]
active: [8] 51 µM

CCOC(=O)CC(CC(=O)OCC)(OC(C)=O)C(=O)OCC
active: [8] 70.5 µM
inactive: [2] | [3] | [4] | [5] | [15] | [6] | [7] | [9] | [10] | [11] | [12] | [13] | [14]

O=C(NS(=O)(=O)/C=C/c1ccccc1)c1ccc(F)cc1Cl
inactive: [2] | [3] | [4] | [5] | [15] | [6] | [7] | [9] | [16] | [10] | [11] | [13] | [14]
active: [8] 50 µM | [12] 10.8 µM

CCCCCCc1ccc(O)cc1O
inactive: [2] | [3] | [4] | [5] | [15] | [6] | [7] | [9] | [10] | [11] | [12] | [13] | [14]
active: [8] 77.7 µM

O=C(CCCCCCCCc1cccnc1)N1CCC(C=C(c2ccccc2)c2ccccc2)CC1
active: [2] 50 µM | [3] 50 µM | [5] 27 µM | [6] 22.5 µM | [7] 29.6 µM | [8] 32.6 µM | [16] 12.4 µM | [10] 26.9 µM | [12] 30.7 µM | [13] 84.6 µM
inactive: [4] | [15] | [9] | [11] | [14]

Cc1ccc(C)c(O)c1
inactive: [2] | [3] | [4] | [5] | [15] | [6] | [7] | [9] | [16] | [10] | [11] | [12] | [13] | [14]
active: [8] 51.2 µM

CC(=O)OCCC(C)C
inactive: [2] | [3] | [4] | [5] | [6] | [7] | [9] | [16] | [10] | [11] | [12] | [13] | [14]
active: [8] 73.2 µM

Cn1cnc([N+](=O)[O-])c1Sc1ncnc2nc[nH]c12
inactive: [2] | [3] | [4] | [9] | [10] | [12] | [13] | [14]
active: [5] 4.48 µM | [6] 1.69 µM | [7] 17.5 µM | [8] 34.8 µM | [16] 5.19 µM | [11] 4.06 µM

CC(C)CCCCCCOC(=O)c1ccc(C(=O)OCCCCCCC(C)C)c(C(=O)OCCCCCCC(C)C)c1
inactive: [2] | [3] | [4] | [5] | [15] | [6] | [7] | [9] | [16] | [10] | [11] | [12] | [13] | [14]
active: [8] 50 µM

COCCOCCOCCOC
inactive: [2] | [3] | [4] | [5] | [15] | [6] | [7] | [8] | [9] | [10] | [11] | [12] | [13] | [14]

CCCC(=O)OCC
active: [8] 50 µM
inactive: [2] | [3] | [4] | [5] | [6] | [7] | [9] | [16] | [10] | [11] | [12] | [13] | [14]

CC(C)=CCC/C(C)=C\CO
inactive: [2] | [3] | [4] | [5] | [15] | [6] | [7] | [9] | [16] | [10] | [11] | [12] | [13] | [14]

C=CC(=C)CCC=C(C)C
active: [8] 35 µM
inactive: [2] | [3] | [4] | [5] | [15] | [6] | [7] | [9] | [16] | [10] | [11] | [12] | [13] | [14]
